Assay results as given in PubChem BioAssay (NCATS).
Inconclusive results are not listed. A number with no mark means an inactive call. The source made the active and inactive calls. Calls follow the shape of the dose curve; as a rule, active = well fitted inhibition curve with a large enough effect; inconclusive = small, poorly fitted or top-dose-only effect; inactive = flat fitted curve, though single readings scatter.

Tested on: NIH3T3
Assay: Cytotoxic Profiling of Annotated Libraries Using Quantitative High-Throughput Screening (AID 1296008); also: nearly all actives have a fitted effect of over 60% in size
Details: Five cell lines viability, CellTiter-Glo ATP luminescence, 48-72 h; max response: stronger effect = lower value
Procedure, shortened: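 Cells exposed to compounds for 48 or 72 hr at 37 degrees Celsius. Viability read as ATP-coupled luminescence with CellTiter-Glo after 10 min at room temperature.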
% is scaled to controls: 0 for no effect and ±100 for the full control effect; potency is read from the fitted curve at half-maximal effect.

Structure (SMILES) | max response [%] | Potency | outcome
Fc1ccc(N2CCCCC2)c(NC(=S)c2ccncc2)c1 | -6.72 | – | –
O=C(Nc1ccccc1Br)NC1CCN(c2ccc(C(F)(F)F)cn2)C1 (stereo not drawn) | -7.45 | – | –
OC[C@H]1O[C@@H](OC/C=C/c2ccc(O)cc2)[C@H](O)[C@@H](O)[C@@H]1O | -11.1 | – | –
O=C1C[C@]23C=CCN4CCC5c6cc7c(cc6N1[C@@]5(CC2)C43)OCO7 (stereo partly drawn) | -4.65 | – | –
COc1cccc(NCCC2(c3ccccc3)CC(C)(C)OC(C)(C)C2)c1 | -25 | – | –
CNc1cccc(CCOc2ccc3c(c2)CN(CC(F)(F)F)C(=O)[C@H](CC(=O)O)C3)n1 | – | 116 nM (active) | –
Clc1cccc(COc2cncc(N3CCNCC3)n2)c1 | -5.94 | – | –
CCOc1cn(-c2ccc(F)cc2C)nc1C(=O)Nc1ccc(Oc2ccnc3cc(OC)c(OC)cc23)c(F)c1 | – | 5800 nM (active) | –
Nc1nccc(-c2c(-c3ccc(F)cc3)ncn2C2CCCCC2)n1 | – | 16400 nM (active) | –
CCN1CCC[C@@H]1CNC(=O)c1ccc2c(c1)NC(=O)c1cccc(C)c1S2 | – | – | inactive
O=C(Cc1c(F)cccc1F)Nc1cc(OCc2ccc(Cl)cc2)ccn1 | -10.7 | – | –
COc1ccc(S(=O)(=O)N2CCC[C@H]2C(=O)Nc2cc(C)cc(C)c2)cc1 | 0.512 | – | –
CC1(CO)CC2C(O)C3=C(CC(C)(O)C2C1)C(=O)OC3 (stereo not drawn) | 1.99 | – | –
CCN(c1cc(-c2ccc(CN3CCOCC3)cc2)cc(C(=O)NCc2c(C)cc(C)[nH]c2=O)c1C)C1CCOCC1 | -11.7 | – | –
O=C(CNC(=O)c1cccc(C(F)(F)F)c1)N[C@@H]1CCN(Cc2ccc(Cl)cc2)C1 | -1.44 | – | –
C=C(C(=O)OC[C@H]1O[C@@H](OC(=O)/C=C/c2ccccc2)[C@H](O)[C@@H](O)[C@@H]1O)C(O)CO (stereo partly drawn) | 1.83 | – | –
O=C(NCCN1CCC(n2c(=O)[nH]c3ccccc32)CC1)c1cc2cc(F)ccc2[nH]1 | – | – | inactive

Structure (SMILES) | max response [%] | Potency | outcome
CC1(C)SCCN(S(=O)(=O)c2ccc(Oc3ccncc3)cc2)[C@H]1C(=O)NO | 2.44 | – | –
COc1ccccc1C(=O)Nc1cc2c(cc1N1CCCC1)n(C)c(=O)n2C | -10.9 | – | –
CC1=CC2/C=C(\C)CCC3OC(C)(C)OC3CCC(=O)C23C(=O)NC(CC(C)C)C3C1C (stereo not drawn) | -3.16 | – | –
COc1ccc2nc3n[nH]c(C)c3c(NCCOCCO)c2c1 | 2.85 | – | –
CO[C@@H]1CC(OC2CCC3(C)C(CCC45CCC(C6=CC(=O)OC6)C(C)(CCC43)C5=O)C2)O[C@H](C)[C@@H]1O[C@@H]1O[C@H](CO[C@@H]2O[C@H](CO)[C@@H](O)[C@H](O)[C@H]2O)[C@@H](O)[C@H](O)[C@H]1O (stereo partly drawn) | -1.96 | – | –
CCCSc1nc(N[C@@H]2C[C@H]2c2ccc(F)c(F)c2)c2nnn([C@@H]3C[C@H](OCCO)[C@@H](O)[C@H]3O)c2n1 | -24.3 | – | –
CC(=O)O[C@H]1[C@H](O)C[C@@]2(C)C(CC[C@]3(C)C2CC=C2C4CC(C)(C)CC[C@]4(C(=O)O)CC[C@]23C)C1(C)C (stereo partly drawn) | -15.2 | – | –
CC1(NC(=O)c2ccc(C#Cc3cccc(F)c3)cn2)COC1 | -3.45 | – | –
C/C=C/C=C/C=C/C(=O)O[C@@H]1C=C2COC(=O)[C@]2(O)[C@@]2(C)CCCC(C)(C)[C@H]12 | -4.92 | – | –
Cn1ccc(NC(=O)c2cc(Oc3ccc(C(=O)N4CCC4)c(F)c3)c3c(c2)OC(C)(C)C3)n1 | 4.11 | – | –
Cc1ccnn1-c1ccc(C(=O)N2CCN(S(=O)(=O)c3ccc(Cl)c(C(F)(F)F)c3)CC2)cc1 | -5.12 | – | –
C=C(C)C1CC(O)C(C)C12CC(O)C1(C)OC1C2O (stereo not drawn) | -26.2 | – | –
CC(=O)O[C@@]12CO[C@@H]1C[C@H](O)[C@@]1(C)C(=O)[C@H](O)C3=C(C)[C@@H](OC(=O)[C@H](O)[C@@H](NC(=O)OC(C)(C)C)c4ccccc4)C[C@@](O)([C@@H](OC(=O)c4ccccc4)C12)C3(C)C (stereo partly drawn) | – | 22.4 nM (active) | –
Cc1c(C(=O)Nc2ccc(N3CCC(N4CCOCC4)CC3)c(C#N)c2)cnn1-c1ccc(Cl)cc1 | – | 366 nM (active) | –
CC(C)c1cc(-c2ccc(F)c3ccccc23)nc(N)n1 | – | – | inactive
C/C=C(/C)C(=O)O[C@@H]1C[C@@H](OC(=O)CC(C)C)C2(C)C3C(=O)C=C(C)C2C3C1(C)C (stereo partly drawn) | -2.22 | – | –
